# Among all 170,000 compounds or so, about 460 (0.27%) were called active. The full list was thinned out, with actives kept by preference. A number with no mark means an inactive call.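 How the source made its calls: active means inhibition above the plate cutoff, the mean inhibition of test wells on that plate plus 3 SD (cut at about 28% in these data); inactive means the rest.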
# Target: Sphingosine 1-phosphate receptor 3 (Homo sapiens) (UniProt Q99500)
# Test: inhibition of S1P-stimulated S1P3 activation – cell-based, primary screen (AID 485);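 further: cells challenged with S1P at its EC80 of 0.8 µM; blue over green emission ratio from cleaved BLA substrate after 4 h stimulation; 0% = S1P-stimulated wells and 100% = unstimulated DMSO-only wells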
# Settings: CHO S1P3 NFAT-BLA reporter, FRET fluorescence, antagonist mode; at 4.98 µM; active compounds read high
# Sphingosine 1-phosphate receptor 3 (Homo sapiens), sequence (Q99500 whole entry, looked up): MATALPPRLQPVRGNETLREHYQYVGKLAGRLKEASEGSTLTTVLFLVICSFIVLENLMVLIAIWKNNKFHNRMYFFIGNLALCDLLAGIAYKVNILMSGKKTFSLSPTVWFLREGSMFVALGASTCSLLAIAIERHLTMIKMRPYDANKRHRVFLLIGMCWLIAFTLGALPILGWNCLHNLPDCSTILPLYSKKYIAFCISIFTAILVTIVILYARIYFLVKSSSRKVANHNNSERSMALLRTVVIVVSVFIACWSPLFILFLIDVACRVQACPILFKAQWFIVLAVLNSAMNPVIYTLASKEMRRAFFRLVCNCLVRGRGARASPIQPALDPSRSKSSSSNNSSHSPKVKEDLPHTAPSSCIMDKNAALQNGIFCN
row,Structure (SMILES),inhibition
1,COc1ccc(/C=C/CN2CCCC(C(=O)c3cc(F)ccc3F)C2)cc1 (configuration not stated),-10.6%
2,COc1ccc(CS(=O)/C(Cl)=C(/Cl)C(=O)Nc2ccc(OC)nc2)cc1 (configuration not stated),56.4% (active)
3,Cc1cccc2c1N(CCOc1ccccc1)C(=O)C2=O,-6.34%
4,S=C(NCc1ccco1)Nc1ccc2c(c1)OCCO2,-9.96%
5,Brc1ccc(-c2nn[nH]n2)cc1,-7.13%
6,CCOC(=O)c1oc2c(CN3CCN(CCO)CC3)c(O)c(CC)cc2c(=O)c1-c1nc2ccccc2s1,-10.5%
7,Cc1ccc(-n2ncc3c(N4CCN(c5ccc(F)cc5)CC4)ncnc32)c(C)c1,27.2%
8,Cc1nc2ccccn2c1C(=O)NN=C1CCN(C)CC1,5.25%
9,O=C(CS(=O)(=O)Cc1ccccc1)NCC1CCCO1 (configuration not stated),9.8%
10,Cc1c(NC(=O)C(=O)N/N=C/c2cccs2)c(=O)n(-c2ccccc2)n1C,-2.98%
11,CCn1c(=O)c([N+](=O)[O-])c(NCc2ccc3c(c2)OCO3)c2ccccc21,-5.99%
12,CCn1ccnc1CN1CCCC(C(=O)c2ccc3c4c(cccc24)CC3)C1 (configuration not stated),-14.3%
13,CC(=O)Nc1ccc(C(=O)/C=C/c2ccc[nH]2)cc1,0.84%
14,CC[C@H]1CN2CCc3cc(OC)c(OC)cc3[C@@H]2C[C@@H]1C[C@H]1NCCc2cc(OC)c(OC)cc21,97.4% (active)
15,Cn1c(-c2ccc(C(=O)c3ccccc3)s2)nc2ccccc21,59.9% (active)
16,Cc1cccc(-n2ncc3c(N4CCc5ccccc54)ncnc32)c1,84.3% (active)
17,CSCCNCc1cn(-c2ccc(F)cc2F)nc1-c1ccccc1C,-21.2%
18,Cc1cc(C(C)(C)C)cc(S(=O)(=O)Nc2ccc(C(=O)O)cc2)c1C,-12.2%
19,CCOC(=O)c1ccc(N=C2SC(C(=O)NC)CC(=O)N2CCc2ccccc2)cc1 (configuration not stated),-0.92%
20,CCOC(=O)c1c(C)[nH]c(C2=NNC(=NC(C)COC)SC2)c1C (configuration not stated),-26%
21,CC(NCc1ccccc1OC1CCCC1)c1ccccc1 (configuration not stated),3.22%

row,Structure (SMILES),inhibition
1,Oc1c(Br)cc(/C=N/NC(=S)NCC2CCCO2)cc1Br (configuration not stated),0.61%
2,COC(=O)N(NC(=O)C(O)(C(C)C)C(C)C)c1ccccc1,11%
3,C/C(CC(=O)Nc1cccc(C(F)(F)F)c1)=N\NC(=O)C(=O)NCC(C)C,-5.61%
4,CCOC(=O)C1=C(C)N=C2c3ccccc3C(=O)C2C1c1ccc(Br)cc1 (configuration not stated),60% (active)
5,Nc1ccccc1Sc1cc(Cl)nnc1Cl,1.23%
6,C=CCN(c1ccccc1C(=O)NCC(=O)OCC)S(=O)(=O)c1ccc(C)cc1,3.85%
7,CN(C)CCCn1c(SCCN2C(=O)c3ccccc3C2=O)nc2ccccc2c1=O,5.65%
8,COc1cc(NS(=O)(=O)c2ccc(NC(=O)c3ccc(S(=O)(=O)N4CCCCC4)cc3)cc2)ncn1,-13.9%
9,CCC(C)c1ccc(NC(=S)NCc2ccccn2)cc1 (configuration not stated),6.58%
10,CCC(C)N(C(=O)COC(=O)C1C(C(=O)OC)=C(C)NC(C)=C1C(=O)OC)C1CCS(=O)(=O)C1 (configuration not stated),-2.76%
11,Nc1c(C(=O)c2cccs2)sc2nsc(SCCN3CCCCC3)c12,28.7% (active)
12,O=C(Cn1cnc2cc([N+](=O)[O-])ccc2c1=O)NC(=O)NCc1ccccc1,-4.47%
13,O=C(N/N=C/c1coc2ccccc2c1=O)c1cc2ccccc2o1,30.4% (active)
14,CCN(CCn1cccn1)Cc1cn[nH]c1-c1ccc(OC)cc1F,-12.8%
15,Cc1ccc(CN(C)CC(=O)Nc2cccc([N+](=O)[O-])c2)o1,-19.1%
16,COc1ccc(-n2cc(CN(C)Cc3n[nH]c(=O)[nH]3)c(-c3cccc(F)c3)n2)cc1,0.22%
17,O=C(Nc1ccc(N2CCN(C(=O)c3ccccc3)CC2)c(Cl)c1)c1ncn[nH]1,7.3%
18,Nc1nc(SC23CC4CC(CC(C4)C2)C3)ns1,-0.08%
19,O=C(c1ccc(F)cc1)n1cc(C(=S)N2CCOCC2)c2ccccc21,16.1%
20,O=C(NCCCNc1ccc([N+](=O)[O-])cc1Cl)c1ccccc1F,-0.7%
21,CCc1ccc(C(=O)OCC(=O)NCC(F)(F)F)cc1,-9.42%

row,Structure (SMILES),inhibition
1,COc1cccc(CC2(CO)CCCN(Cc3nc(-c4cccs4)oc3C)C2)c1 (configuration not stated),-7.51%
2,O=C(NCc1nnc(SCC(=O)N2CCCc3ccccc32)o1)c1ccccc1F,-7.71%
3,CC(C)Oc1ccccc1C(=O)NC(CO)C(=O)O (configuration not stated),28.6% (active)
4,CC12CN3CCN(CC(C3)/C1=N\NC(=O)c1ccccc1N)C2,-5.45%
5,CCOc1ccc2sc(NS(=O)(=O)c3ccc(N)cc3)nc2c1,-8.22%
6,CC(C)Cc1nnc(NC(=O)CCC(=O)Nc2ccc3cn[nH]c3c2)s1,-0.32%
7,CC(=O)NC(=S)NNC(=O)c1ccc(Br)cc1,-11.1%
8,Cc1c(/C=N\NC(=O)c2cc3ccccc3o2)c2ccccc2n1C,9.64%
9,O=C(N/N=C/c1cccc([N+](=O)[O-])c1)c1ccncc1,-7.73%
10,CN1C(=O)/C(=N/OC(=O)c2ccccc2Br)c2ccccc21,-12.3%
11,Cc1ccc(NC(=O)NNC(=O)c2sccc2-n2cccc2)cc1,8.38%
12,O=C(N/N=C/c1ccc([N+](=O)[O-])o1)c1cccc(S(=O)(=O)N2CCOCC2)c1,8.39%
13,O=C(CSc1nc2ccccc2[nH]1)c1cccs1,-5%
14,O=C(Nc1ccc(N2CCOCC2)nc1)c1c(F)cccc1F,6.79%
15,Cc1ccc(SCCN2C(=O)NC(C)(C)C2=O)cc1,-2.4%
16,O=C(/C=C/c1ccc(Cl)cc1)Nc1ccc(S(=O)(=O)Nc2ncccn2)cc1,-1.53%
17,C=CCSc1nnc(NC(=O)c2ccc(NC(C)=O)cc2)s1,-1.45%
18,CCOC(=O)N1CCN(c2c(NCCN3CCN(c4ccccc4F)CC3)c(=O)c2=O)CC1,-1.55%
19,CN(CC(=O)Nc1cccc(F)c1)CC(=O)Nc1cccc([N+](=O)[O-])c1,-5.5%
20,CC(C)CNC(=O)C(=O)NCc1ccccc1,1.01%

# Source: PubChem BioAssay AID485 (The Scripps Research Institute Molecular Screening Center, 2006)
